Several values for one entry are separate records, joined by “and”; a condition that tells them apart may be missing. Equal values may be shown once. The whole screen tested about 68,000 compounds, of which about 2,700 (4%) showed an effect of 50% or more. Many of the other results were omitted from the sample, so strong results are more common in it than they were.
Tested on: Plasmodium berghei
Assay: Screen against P. berghei liver stage (PbLuc), transformed with Luciferase, at 2uM
Type: functional, HepG2
Details: tested at 2 uM

| Compound | INHIBITION [%] | INHIBITION (2 µM) |
| --- | --- | --- |
| CN(CCO)C1CCN(c2ncc3c(n2)CCN3c2ccccc2)CC1 | 15.84 | – |
| O=c1c2sccc2nc2n1CCN(Cc1cccs1)CC2 | 15.58 | – |
| Cc1ncc2c(c1CNC(=O)C1(C)CCCO1)CCNC2 (stereo not drawn) | 21.72 | – |
| Clc1cnccc1NCc1cccc(COC2CCOCC2)c1 | 68.73 | – |
| CCc1ccc(C2CC(=O)Nc3c2c(=O)[nH]n3C(C)C)cc1 (stereo not drawn) | -9.13 | – |
| Cc1cn(Cc2ccc(F)c(F)c2)nc1N | 17.69 | – |
| O=C(NCC1CCC2(CCNCC2)O1)C1CC1 (stereo not drawn) | 24.36 | – |
| Cn1cc(C(=O)NCc2ccc(N3CCCC3)nc2)ccc1=O | -0.05 | – |
| Cc1cccc(CN2CCO[C@H]3[C@@H](OCc4ccncc4)CC[C@@H]32)n1 | 15.78 | – |
| CC(=O)Nc1ccc(CNCc2ccc(CS(C)(=O)=O)cc2)cc1 | -1.53 | – |
| Cc1cnc(CN(Cc2cccc(O)c2)CC2CC2)cn1 | -14.45 | – |
| CCC(C)[C@H](NC(=O)c1ccc(F)cc1-n1cnnn1)C(=O)OC (stereo partly drawn) | 24.67 | – |
| Cc1cc(C)n(CC2CCCN2C(=O)c2c[nH]c3ncccc23)n1 (stereo not drawn) | -1.56 | – |
| COC(=O)NCCC(=O)NC(C)Cc1ccccc1Br (stereo not drawn) | 63.46 | – |
| CC(C)(CO)NCc1nn(Cc2ccccc2)nc1-c1ccccc1 | -34.52 | – |
| Cc1nc2c(c(NC(C)C)n1)CCN(C1CCOCC1)CC2 | 53.44 | – |
| O=C(NCC1CCCCO1)c1ccc(-c2ccco2)[nH]c1=O (stereo not drawn) | 38.67 | – |
| O=C(NCC1(Sc2ccccc2)CC1)c1ccc(=O)[nH]n1 | -5.26 | – |
| Cc1nc(CCN)cc(N2CCC(O)(c3ccccc3)C2)n1 (stereo not drawn) | 23.18 | – |
| CCc1c(C)nn2c(O)cc(C3CCN(C(=O)c4ccccn4)C3)nc12 (stereo not drawn) | – | -16.2% and -18.64% |
| CCn1cc(CN2CCc3nc(-c4ccccn4)nc(O)c3C2)cn1 | 57.4 | – |

| Compound | INHIBITION [%] | INHIBITION (2 µM) |
| --- | --- | --- |
| O=C(c1ccnnc1)N1C[C@@H](OCC2CCOCC2)[C@H]2OCCC[C@H]21 | 3.35 | – |
| CC(C)N(CCCNC(=O)C1CCOCC1)S(C)(=O)=O | 18.14 | – |
| COCC(=O)N1CCC(c2ccc(OC)cc2)C1 (stereo not drawn) | 56.21 | – |
| CC(c1cccc(-c2cn(Cc3ccoc3)nn2)c1)N(C)C (stereo not drawn) | 28.62 | – |
| CCS(=O)(=O)N1CCOC(CCCc2ccccc2)C1 (stereo not drawn) | 1.94 | – |
| O=C(c1cccs1)N1CC[C@H]2C[C@@H](c3nnc(C4CC4)o3)O[C@@H]2C1 | 31.41 | – |
| O=C(CCNC(=O)c1ccccc1N1CCOCC1)NC1CCCC1 | 58.76 | – |
| CC(=O)N1CCS(=O)(=O)[C@@H]2CCN(S(=O)(=O)CC(C)C)CC[C@@H]21 | -12.76 | – |
| c1ccc(-c2ccc(C3CNCCO3)nc2)cc1 (stereo not drawn) | 36.92 | – |
| CN(C)Cc1nc(C(C)(C)NC(=O)C2CC(=O)N(CC3CC3)C2)no1 (stereo not drawn) | 17.39 | – |
| CCN1CCNC(=O)C12CCN(C(=O)Cc1ccccn1)CC2 | 31.84 | – |
| Cn1c(N)nnc1SCC1OCCc2ccccc21 (stereo not drawn) | 18.52 | – |
| CCc1nc(CN(C)C2CCN(CCNS(=O)(=O)CC)C2)no1 (stereo not drawn) | 20.71 | – |
| O=C(c1cc(Cl)c[nH]1)N1CCN(CCc2ccccn2)CC1 | -5.61 | – |
| CCC1CCCCN1Cc1nc2c(cnn2C)c(=O)[nH]1 (stereo not drawn) | -31.57 | – |
| COc1ccccc1C(=O)N(C)Cc1nnc2ccccn12 | 40.82 | – |
| COCCN1C[C@@H]2CC[C@H]1CN(Cc1nc3ccccc3n1C)C2 | 20.14 | – |
| CCc1[nH]c2c(CNC(=O)C3CNC(=O)C3)cc(C)cc2c1C (stereo not drawn) | 53.05 | – |
| COc1cccc([C@@H]2CN(C(=O)c3ccc(C)cc3O)C[C@H]2C(=O)O)c1 | 10.1 | – |
| Cc1ccc(C(=O)N(C)CC(=O)NCC(F)(F)F)cn1 | 71.4 | – |
| O=C(NCC(F)(F)F)C1CCCN(Cc2ccno2)C1 (stereo not drawn) | 20.32 | – |

| Compound | INHIBITION [%] | INHIBITION (2 µM) |
| --- | --- | --- |
| CCc1ncc2c(n1)CN(Cc1nnc(Cc3ccccc3)o1)CC2 | -11.33 | – |
| CCOc1nnc(CN2CCC(c3nc4ccccc4[nH]3)CC2)s1 | 28.42 | – |
| CCNC(=O)C1CCN(Cc2csc(-c3ccc(C)o3)n2)CC1 | 50.12 | – |
| Cn1cc(CN2CCc3ccc(=O)n(CC4CC4)c3CC2)cn1 | 23.68 | – |
| CC(C)NC(=O)N1CCC[C@H]1C(=O)NCCCc1cccc(F)c1 | -22.24 | – |
| CN1CCN(Cc2cn3c(n2)CN(Cc2ccncc2)CC3)CC1 | 51.26 | – |
| Cc1cn2c(n1)CCC(NC(=O)c1cc(Br)cn1C)C2 (stereo not drawn) | -2.1 | – |
| CNC(=O)C1CCN(Cc2cc3c(cc2O)CCC3)CC1 | -23.73 | – |
| Cc1cc(NCCCC(F)(F)F)n2nc(C)cc2n1 | -2.24 | – |
| CCc1ncc(C(=O)NCCNC(=O)Cc2ccc(F)cc2)s1 | 61.99 | – |
| CC(=O)N1N=C(c2ccco2)OC1C(=O)NCCc1ccc(F)cc1 (stereo not drawn) | 58.6 | – |
| N#Cc1ccc(C(=O)N2CC[C@H]3[C@H]2CCN3CC2CC2)cc1 | 5.14 | – |
| Cc1nc2[nH]cnc(NCCN3CCOCC3)c-2n1 | -7.81 | – |
| CC(C)c1nc(CN2CCCC2Cn2cccn2)no1 (stereo not drawn) | -97.56 | – |
| CN(CCCOc1ccccc1)Cc1nccn1C | -27.01 | – |
| CN(Cc1ccc(F)cc1F)Cc1cc2c(cc1Br)OCCO2 | 45.66 | – |
| CCN1CC(COC(=O)c2cc(C)nn2CC)CC1=O (stereo not drawn) | 3.46 | – |
| N#Cc1ccc(C(=O)N2CCC3(CC2)C(=O)Nc2ccccc23)cn1 | 24.88 | – |
| Cc1cc(Cl)ccc1C(=O)N1C[C@H](C2CC2)[C@@H](N)C1 | 60.42 | – |
| CC(C(=O)NC1CCN(C)CC1)n1nc(C(F)(F)F)c(Cl)c1C1CC1 (stereo not drawn) | -4.77 | – |
| COc1ccc(CC(=O)N2CCCC(c3nncn3C)C2)cc1 (stereo not drawn) | 14.26 | – |
